# Compound activity as filed in PubChem.
# PMP22 txn prim – modulates PMP22 transcription in S16 Schwann cells | Potency, µM (titrated, usually from 57.5 µM), hits mostly inhibitors | 43,000 tested, 2% active | S16 Pmp22-F2sN Schwann cells, FLuc/NLuc coincidence luminescence, 24 h; active = clear falling dose curves in both reporters; inconclusive = both reporters move, but less clearly or upward; inactive = either reporter flat; the % is the NLuc reporter signal
#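 Rat S16 Pmp22-F2sN cells, 500-1,000/well in phenol red-free DMEM + 10% FBS, compound-treated 24 h (37C, 5% CO2). Luminescence: FLuc read, Stop&Glo added, NLuc read.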
# OvCa metastasis – blocks SKOV3ip1 adhesion and invasion in omental model; SKOV3ip1-GFP adhesion/invasion on 3D omental model, fluorescence; Potency, µM (top dose mostly 45.8 µM), hits mostly inhibitors; 46,000 tested, 0.1% active; AID 1963576; note: nearly all actives have a fitted effect of over 65% in size
#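 Adhesion/invasion was scored as fixed GFP-labeled SKOV3ip1 cell counts (488/509 nm), normalized to DMSO and tomatine controls. Cancer cells in serum-free medium, with four compound doses (0.36-46 umol/L), sat 2 hr at RT then 16 hr at 37 C on a 48 hr fibroblast/mesothelial/ECM culture.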
# S16 F2sN tox – cytotoxicity in S16 Pmp22-F2sN Schwann cells | S16 Pmp22-F2sN Schwann cells (luciferase reporters placed in the Pmp22 gene) viability, CellTiter-Glo, 24 h | Potency, µM (highest dose often 57.5 µM), most hits filed as cytotoxic | 43,000 tested, 0.48% active; note: nearly all actives have a fitted effect of over 65% in size
#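 Luminescence from CellTiter-Glo, read by CCD camera after a 15 min room-temperature incubation, served as the viability signal. Reporter Schwann cells (S16 Pmp22-F2sN) had been treated with pin-transferred compounds for 24 h at 37C.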
# p53null 32C tox – p53 null cell cytotoxicity, permissive temperature | 55,000 tested, 0.62% active | H1299-neo p53 null cells, ATP luminescence, 24 h, 32C | Potency, µM (titrated, usually from 46.1 µM), most hits filed as cytotoxic; note: nearly all actives have a fitted effect of over 55% in size
#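 AC50 values derive from Hill modelling of qHTS concentration-response data (up to 46 uM) in H1299-neo cells. Cells were treated 24 h at 32C following overnight attachment at 37C; viability was read as cellular ATP.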
# pS6 MEF inh – reduces mTORC1 signaling in Tsc2 and p53 null MEF cells; Tsc2-/- p53-/- MEF, phospho-rpS6 immunofluorescence/PI, 24 h; Potency, µM (series often up to 38.3 µM), most hits filed as inhibitors; 44,000 tested, 0.78% active; note: nearly all actives have a fitted effect of over 50% in size
#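 Cell-based qHTS: Tsc2-/- p53-/- MEF, 24 h cpd, 37 °C; fix/perm, anti-phospho-S6 Alexa-488 + PI; Acumen 488 nm scan; pS6/PI ratio, % positive cells; rapamycin 7.5 nM = inhibition ref; PI count = viability.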
# p53null 39C tox – kills p53 null cells at the nonpermissive temperature; H1299 p53-null (neo) cells, 39C, ATPlite viability, 24 h; Potency, µM (highest dose often 46.1 µM), hits mostly cytotoxic; 55,000 tested, 0.97% active; note: nearly all actives have a fitted effect of over 50% in size
#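 H1299 lung cancer cells, p53-null (H1299-neo) or expressing p53 A138V (H1299-p53A138V), were plated overnight at 37C, then exposed to compounds at up to 46 uM for 24 hr at 39C. Viability was read by ATP-based luminescence.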
# A number is an active result; i = inactive; ? = inconclusive; nt = not tested or not shown; [ ] = dose if it differs, or a comment. This is a sample that favours compounds with a hit; in the whole collection about 3.1% have one here. Unless noted, calls come from the whole dose curve; as a rule, active = well fitted curve in the direction sought with a large enough effect; inconclusive = small, poorly fitted or top-dose-only effect, or another doubt; inactive = no such curve, though single readings can be large; an effect the other way counts as inactive or inconclusive.
SMILES,PMP22 txn prim,OvCa metastasis,S16 F2sN tox,p53null 32C tox,pS6 MEF inh,p53null 39C tox
COc1cc(NC(=O)c2cccc(F)c2)ccc1NC(=O)c1cc2ccccc2o1,i,i,i,i,16µM,i
CCOC(=O)c1cccc(NS(=O)(=O)c2ccc(-c3cnc(C4CC4)o3)cc2)c1,10.6µM,i,?,i,i,i
O=C(NCc1cccs1)c1ccc(Cn2c(SCc3ccccc3)nc3cccnc32)cc1,i,i,i,?,i,?
O=C(NC1CC1)c1ccc(Cn2c(SCc3ccccc3F)nc3cccnc32)cc1,?,i,?,?,i,13µM
Cc1cc(Nc2ccc(Cl)cc2C)nc(-n2nc(C)cc2C)n1,7µM,i,5.6µM,i,i,i
COC(=O)[C@@H]1[C@H]2C[C@@H]3c4[nH]c5ccccc5c4CCN3C[C@@H]2CC[C@@H]1O,nt,i,nt,nt,nt,nt
Cc1ccc2[nH]c(=O)c3cc(C(=O)NCCCN4CCC(C)CC4)sc3c2c1,?,?,?,i,3.29µM,?
NS(=O)(=O)c1ccc(Nc2nc(OCC3CCCCC3)c3[nH]cnc3n2)cc1,nt,i,nt,nt,nt,nt
Cc1ccc(CNC(=O)c2ccc(NC(=O)c3nsc4ccccc34)cc2)cc1,i,i,i,i,i,i
CCCC(=O)Nc1cccc(-c2nc3ncccc3o2)c1,nt,i,nt,i,i,i
O=C(CSc1nnc(-c2ccccc2F)o1)Nc1ccccc1Cl,i,i,i,i,i,7.9µM
COc1ccc(/C=C\c2onc(C)c2S(=O)(=O)N2CCC(C(=O)Nc3ccc(C)c(F)c3)CC2)cc1,?,i,i,i,i,i
Cc1cn([C@@H]2O[C@H](CO)[C@@H](O)[C@H]2F)c(=O)[nH]c1=O,nt,i,nt,nt,nt,nt
CCCCCCn1c(/C=C/c2ccccc2)nc2ccccc21,i,i,i,i,i,13µM
CCn1cc(C(=O)NC(C)c2ccccc2)c(=O)c2cc(S(=O)(=O)N3CCc4ccccc4C3)ccc21 (configuration not stated),?,i,i,i,i,i
CN(C)c1ccc(/C=C(\C#N)c2nc3ccccc3c(=O)[nH]2)cc1,?,i,i,0.32µM,i,?
Cc1ccc(CNS(=O)(=O)c2ccc(-c3cnc(C4CC4)o3)cc2)cc1,?,i,i,i,i,i
O=C(Nc1ccc2oc(=O)ccc2c1)c1cc2ccccc2o1,nt,nt,nt,i,nt,i
CNC(=O)c1cc(COc2nnc(Nc3ccc(Cl)cc3)c3ccoc23)ccn1,nt,i,nt,nt,nt,nt
CCN(CC)CCCNC(=O)c1ccc(Cn2c(SCc3ccccc3)nc3cccnc32)cc1,i,i,?,?,i,?
COc1ccc(/C=C/C(=O)Nc2ccc3nc(N4CCC(C)CC4)cc(C)c3c2)cc1OC,?,?,?,i,?,i
O=C(NCCc1ccccc1Cl)c1ccc2c(c1)nc1n2CCOC1,i,i,i,10µM,i,5µM
COc1ccc(NC(=O)c2cnc[nH]2)cc1,i,i,i,17.8µM,i,7.94µM
CCc1ccc(S(=O)(=O)Nc2cccc(-c3ccc(N4CCC(C)CC4)nn3)c2)s1,nt,i,nt,10µM,i,12.6µM
CCc1nn2c(=O)cc(COC(=O)c3ccccc3NC(=O)COc3ccccc3C)nc2s1,i,i,i,i,i,i
SMILES,PMP22 txn prim,OvCa metastasis,S16 F2sN tox,p53null 32C tox,pS6 MEF inh,p53null 39C tox
CCOCCCn1c(=N)c(C(=O)NC(C)c2ccccc2)cc2c(=O)n3cc(C)ccc3nc21 (configuration not stated),i,i,i,i,i,i
CCc1ccc(C2CC(=O)c3c([nH]c(C(=O)OCCOc4ccccc4)c3C)C2)cc1 (configuration not stated),15µM,?,?,i,5.2µM,?
CCN(CC)CCOC(=O)c1ccc(NC(=O)CSc2cc(=O)n(CC)c3ccccc23)cc1,?,i,?,i,i,2.5µM
Cc1ccc(-c2nc(Cn3c(SCc4ccc(F)cc4)nc4cccnc43)c(C)o2)cc1,7.4µM,i,i,i,i,i
COc1cc(C(=O)Nc2ccc3nc4n(c(=O)c3c2)CCCCC4)cc(OC)c1OC,i,i,?,i,i,?
COc1ccc(/C=C\c2onc(C)c2S(=O)(=O)N2CCC(C(=O)Nc3ccc(Cl)cc3)CC2)cc1,i,i,i,i,i,10µM
CCCCOC(=O)c1ccc(NC(=O)c2sc3nc(C)cc(C)c3c2N)cc1,i,?,i,?,10.4µM,?
O=C(CSc1nnc2[nH]c(=O)cc(-c3ccccc3)n12)Nc1cc(C(F)(F)F)ccc1Cl,?,i,i,1.3µM,i,0.79µM
CCOC(=O)/C(C#N)=C/c1ccc(-c2ccc(Br)cc2)o1,nt,i,nt,i,i,i
